TGFb SMAD3 inh = qHTS for Inhibitors of TGF-b | Potency, µM (doses to about 46.1 µM), without a hit: at the highest dose activity, negative = inhibition, actives largely listed as inhibitors | HepG2 CAGA-GFP TGF-b/SMAD3 reporter, GFP fluorescence, 18 h; TGF-beta stimulated, 500 pg/mL final | 1.2% of 410,000 active | AID 588855, 2011; also: % is scaled to controls: 0 for no effect and ±100 for the full control effect; nearly all actives have a fitted effect of over 65% in size
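Read-out: total well GFP (ex488/em500-530) summed from mean per-cell fluorescence. Cells: HEPG2 CAGA-GFP, 1% FBS DMEM, 18 h at 37 degrees C with 500 pg/mL final TGF-beta. Unstimulated wells served as the full-inhibition control; stimulated DMSO wells = 0%.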
HepG2 tox = qHTS for Inhibitors of TGF-b: Cytotox Counterscreen | HepG2 CAGA-GFP viability, ATP luminescence, 18 h | Potency, µM (highest dose often 46.1 µM), for inactives: at the top dose activity change, negative = cytotoxicity, hits mostly cytotoxic | 0.76% of 410,000 active | AID 588856, 2011
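CellTiter-Glo luminescence gave cytotoxicity after 18 hours at 37 degrees C. The cells were HepG2 CAGA-GFP in 1% FBS DMEM, stimulated with 500 pg/mL TGF-beta after compound addition. %Activity was normalised to no-cell wells (complete cell-killing) and DMSO (no toxicity), and curves were fitted and classified.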
TDP1 cell CPT = qHTS for Inhibitors of human tyrosyl-DNA phosphodiesterase 1 (TDP1): qHTS in cells in presence of CPT; chicken DT40 Tdp1-/-;hTDP1 cells + 20 nM CPT, ATP luminescence, 48 h; 12% of 420,000 active; AID 686979, 2013; Potency, µM (doses to about 46.2 µM), for the others: at the top dose activity change, negative = growth inhibition, hits mostly inhibitors; also: % is scaled to controls: 0 for no effect and ±100 for the full control effect; nearly all actives have a fitted effect of over 55% in size
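Cell growth measured by CellTiter-Glo luminescence after a minimum 48 h, 37 C compound exposure with 20 nM CPT in Tdp1-knockout DT40 cells stably expressing hTDP1, seeded 400/well; qHTS titration format.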
S2 tox = Viability Counterscreen for Primary qHTS for Inhibitors of ATXN expression | S2 cells (HEK-293 line with an ATXN2-luciferase reporter) viability, CellTiter-Fluor protease fluorescence, 24 h | 0.49% of 400,000 active | Potency, µM (doses to about 56.7 µM), most hits filed as cytotoxic; also: nearly all actives have a fitted effect of over 40% in size
ATXN2 expr inh = Primary qHTS for Inhibitors of ATXN expression | HEK-293 ATXN2-luciferase reporter, luminescence, 24 h | 0.72% of 360,000 active | Potency, µM (series often up to 57 µM), for the others: at the highest dose activity change, negative = inhibition, actives largely listed as inhibitors; also: % is scaled to controls: 0 for no effect and ±100 for the full control effect; nearly all actives have a fitted effect of over 55% in size
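ATXN2-luciferase reporter cells (luciferase flanked by upstream and downstream ATXN2 gene portions) were treated 24 h at 37 °C with compounds at up to 57 uM. SteadyGlo luminescence gave expression; GF-AFC fluorescence gave viability.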
DT40 TDP1 no CPT = qHTS for Inhibitors of human tyrosyl-DNA phosphodiesterase 1 (TDP1): qHTS in cells in absence of CPT; Potency, µM (highest dose often 46.2 µM), for the others: at the top dose activity change, negative = growth inhibition, most hits filed as inhibitors; 15% of 420,000 active; DT40 Tdp1-/- hTDP1 cells, no CPT, ATP luminescence, 48 h; also: % is scaled to controls: 0 for no effect and ±100 for the full control effect; nearly all actives have a fitted effect of over 55% in size
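Cells were dispensed at 400 per well, compounds added by pin tool, plates incubated ≥48 hr at 37 °C, then CellTiter-Glo added for 30 min at room temperature before luminescence reading. Line: DT40 Tdp1-/- complemented with hTDP1; camptothecin omitted.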
Active calls of the source: *; [ ] = another dose, or the depositor's remark. This is a sample that favours compounds with a hit; in the whole collection about 17% have one here. Calls follow the shape of the dose curve; as a rule, active = well fitted curve in the direction sought with a large enough effect; inconclusive = small, poorly fitted or top-dose-only effect, or another doubt; inactive = no such curve, though single readings can be large; an effect the other way counts as inactive or inconclusive. Potency is read from the fitted curve at half-maximal effect.

`COc1ccc(-n2c(CCNC(=O)c3ccc(-c4cccc(F)c4)cc3)nnc2SC)cc1` gave TDP1 cell CPT -1%[9.04 µM], S2 tox inactive and DT40 TDP1 no CPT inconclusive.
CC(=O)c1ccc(N2CCN(C(=O)c3nn(Cc4ccccc4)c(=O)c4ccccc34)CC2)cc1 was read as TGFb SMAD3 inh 4%, HepG2 tox -29%, TDP1 cell CPT inconclusive, S2 tox inconclusive, ATXN2 expr inh -16%[2.22 µM] and DT40 TDP1 no CPT 18µM*.
`CC(C)C[C@H]1CN=C(Nc2ccccc2)N1CCCCc1ccccc1` gave TGFb SMAD3 inh -1%, HepG2 tox -37%, TDP1 cell CPT 26µM*, S2 tox inconclusive, ATXN2 expr inh -27% and DT40 TDP1 no CPT inconclusive.
Screening CSc1ncc(Cl)c(C(=O)Nc2nc3ccc(F)cc3s2)n1 returned TGFb SMAD3 inh 7%, HepG2 tox -16%, TDP1 cell CPT 1%, S2 tox inactive, ATXN2 expr inh 2% and DT40 TDP1 no CPT 4%.
For CCN(Cc1ccccc1)C(=O)c1cccc(OC2CCN(C(=O)C3CC3)CC2)c1 the results were TGFb SMAD3 inh inconclusive, HepG2 tox -23%, TDP1 cell CPT inconclusive, S2 tox inactive, ATXN2 expr inh -35% and DT40 TDP1 no CPT inconclusive.
Screening CCOC(=O)C(NC(=O)c1cccc(Cl)c1)(OCc1ccc(F)cc1)C(F)(F)F (stereo not given) returned TGFb SMAD3 inh -33%, HepG2 tox -26%, TDP1 cell CPT inconclusive, S2 tox inactive, ATXN2 expr inh -3% and DT40 TDP1 no CPT inconclusive.
Screening CC12CN3CCN(CC(C3)/C1=N/N=C/c1cccc([N+](=O)[O-])c1)C2 returned TGFb SMAD3 inh 5%, HepG2 tox -3%, TDP1 cell CPT -4%, S2 tox inactive, ATXN2 expr inh 0% and DT40 TDP1 no CPT -3%.
Screening Cn1c(CCN2CCCC2)nc2cc(NC(=O)COc3ccc(Cl)cc3)ccc21 returned TGFb SMAD3 inh -19%, HepG2 tox -29%, TDP1 cell CPT inconclusive, S2 tox inactive and DT40 TDP1 no CPT 16µM*.
For CCN(CC)S(=O)(=O)c1cccc(C(=O)N[C@H](C(=O)Nc2nc3ccccc3s2)C(C)C)c1 the results were TGFb SMAD3 inh inconclusive, HepG2 tox -28%, TDP1 cell CPT inconclusive, S2 tox inactive, ATXN2 expr inh 10% and DT40 TDP1 no CPT 15µM*.
For CCOC(=O)N1CCc2c(sc3c2c(=O)n(-c2ccc(F)cc2)c(=O)n3CC(=O)c2ccccc2)C1 the results were TGFb SMAD3 inh -13%, HepG2 tox 4%, TDP1 cell CPT inconclusive and DT40 TDP1 no CPT inconclusive.
COc1ccc(Nc2nc3c(S(=O)(=O)c4ccccc4)nnn3c3ccc(Cl)cc23)cc1 was read as TGFb SMAD3 inh 0%, HepG2 tox 6%, TDP1 cell CPT 6.5µM* and DT40 TDP1 no CPT 9.2µM*.
For COC(=O)c1ccc(C(C(=O)NC2CCCCC2)N(Cc2ccccc2)C(=O)Cc2cccs2)cc1 (stereo not given) the results were TGFb SMAD3 inh -2%, HepG2 tox 3%, TDP1 cell CPT 3.3µM*, S2 tox inconclusive, ATXN2 expr inh -3% and DT40 TDP1 no CPT 4.1µM*.
Screening CCN(CC)S(=O)(=O)c1ccc(/C=C/C(=O)OCC(=O)NCc2ccco2)cc1 returned TGFb SMAD3 inh -11%, HepG2 tox -1%, TDP1 cell CPT 9.2µM*, S2 tox inactive, ATXN2 expr inh 1% and DT40 TDP1 no CPT inconclusive.
Screening COC(=O)C1(CC2CC(c3ccc(Cl)cc3)=NO2)CCN(C(=O)OC(C)(C)C)CC1 (stereo not given) returned TGFb SMAD3 inh inconclusive, HepG2 tox -33%, TDP1 cell CPT 26µM*, S2 tox inactive, ATXN2 expr inh -25% and DT40 TDP1 no CPT 21µM*.
